# Source: PubChem BioAssay
# For some assays here: Measured potencies and affinities stand elsewhere. Calls of active or inactive are those of the source.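 How the source made its calls, unless noted: active means primary screen inhibitor hit that blocks the TRPC4 channel at some tested dose, yielding a dose curve; inactive means the rest.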
# Columns and labels:
# [1] = system: TRPC4 beta (transient receptor potential cation channel C4), mouse; test: TRPC4 cation channel opening, retest – cell-based, Fluo4 calcium, HEK293 TRPC4beta/mu-opioid, duplicates, 10 µM, confirmation (AID 2426;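 active means fluorescence ratio normalized to control raised more than 50% in primary screen plus both repeat runs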;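 on activation: percent rise of integrated ratio over buffer wells lacking compound which define 0%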); details: Fluo4 calcium fluorescence, at 10 µM; active compounds read high
# [2] = system: transient receptor potential cation channel C4 beta (TRPC4), mouse; test: TRPC4 cation channel opening, second retest – cell-based, second round, Fluo4, HEK293 TRPC4beta/mu-opioid, 1 µM, confirmation (AID 2461;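 active means primary screen active and over 50% activation in each of two duplicate runs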;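 on activation: 0% = wells without test compound as baseline of integrated fluorescence ratio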); details: Fluo4 calcium fluorescence, at 1 µM; active compounds read high
# [3] = system: TRPC4 (transient receptor potential cation channel C4 beta), mouse; test: potentiation of DAMGO EC20 TRPC4 response – cell-based, second round, Fluo-4, HEK293 TRPC4beta/mu-opioid, 1 µM, confirmation (AID 2554;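 active means primary screen hit whose fluorescence ratio, in both repeats, exceeds the weak agonist control mean by 3 SD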); details: DAMGO EC20, Fluo-4 calcium flux, at 1 µM; active compounds read high
# [4] = system: TRPC4 beta (transient receptor potential cation channel C4), mouse; test: potentiation of DAMGO EC20 TRPC4 response – cell-based, Fluo-4, HEK293 TRPC4beta/mu-opioid, confirmation (AID 2555;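 active means primary screen hit whose calcium fluorescence ratio, in both repeats, exceeds the weak agonist control mean by 3 SD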); details: DAMGO EC20, Fluo-4 calcium flux, at 10 µM; active compounds read high
# [5] = molecular target: Short transient receptor potential channel 4 (Mus musculus) (UniProt Q9QUQ5); test: blockers of DAMGO-evoked TRPC4 calcium flux – cell-based, Fluo4, HEK293 TRPC4beta/mu-opioid, confirmation (AID 2636;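 active means calcium signal cut by more than 3 SD below the full-agonist control yet still positive, in both repeats and the earlier primary screen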); details: at 10 µM; active compounds read high
# [6] = molecular target: Short transient receptor potential channel 4 (Mus musculus) (UniProt Q9QUQ5); test: blockers of DAMGO-evoked TRPC4 calcium flux – cell-based, second round, Fluo4, HEK293 TRPC4beta/mu-opioid, 1 µM, confirmation (AID 2637;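 active means calcium signal ratio cut to more than 3 SD under the fully stimulated control mean yet still positive, in both repeats and the primary screen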); details: at 1 µM; active compounds read high
# [7] = molecular target: Short transient receptor potential channel 4 (Mus musculus) (UniProt Q9QUQ5); test: potentiation of DAMGO-evoked TRPC4 calcium signal – cell-based, HEK293 TRPC4/mu-opioid, Fluo-4 calcium, EC20 DAMGO, dose response (AID 434941;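 active means earlier screen potentiator hit that boosts the TRPC4 ion channel at some dose, with a dose response; inactive means no potentiation, no dose response, or not a prior hit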;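 further: calcium entry triggered by an EC20 dose of DAMGO at the co-expressed mu-opioid receptor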)
# [8] = molecular target: Short transient receptor potential channel 4 (Mus musculus) (UniProt Q9QUQ5); test: block of DAMGO-driven TRPC4 calcium entry – cell-based, HEK293 TRPC4/mu-opioid, Fluo-4 calcium, dose response (AID 434942)
# [9] = molecular target: Short transient receptor potential channel 6 (Mus musculus) (UniProt Q61143); test: TRPC6 blockade by TRPC4 inhibitor hits – cell-based, HEK293, membrane potential dye, duplicate, selectivity assay for TRPC4 inhibitor project, confirmation (AID 434948;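 active means active in primary screen and both duplicates, each dropping signal beyond three positive-control SD with fluorescence still positive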); details: HEK293 TRPC6, membrane potential dye fluorescence, at 10 µM, stimulated with maximal-effect acetylcholine; active compounds read high
# [10] = molecular target: Short transient receptor potential channel 6 (Mus musculus) (UniProt Q61143); test: TRPC6 opening by TRPC4 activator hits – cell-based, HEK293, membrane potential dye, duplicate, selectivity assay for TRPC4 activator project, confirmation (AID 434950;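 active means membrane potential signal rise above negative control mean plus 3 SD in both duplicates, also active in the earlier TRPC4 screen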;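 on activation: 0% = buffer only wells and 100% = acetylcholine maximal-effect wells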); details: HEK293 TRPC6, membrane potential fluorescence, at 10 µM; activation: active compounds read high; outcome: activation
# [11] = molecular target: Short transient receptor potential channel 6 (Mus musculus) (UniProt Q61143); test: positive modulators of mouse TRPC6 channel – HEK293 cells, membrane potential dye, duplicate, selectivity assay for TRPC4 potentiator project, confirmation (AID 434952;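 active means compound raising the membrane signal above positive-control mean plus 3 SD in both repeats, and a primary screen hit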); details: HEK293 TRPC6, membrane potential dye fluorescence, at 10 µM, maximal acetylcholine added after compound; active compounds read high
# [12] = molecular target: Short transient receptor potential channel 4 (Mus musculus) (UniProt Q9QUQ5); test: calcium flux activators in TRPC4/5HT1a cells, counter-screen for TRPC4 activator project, cell-based, second counter screen, HEK293 TRPC4/5HT1a, Fluo-4 (AID 434977;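 active means calcium signal rise above buffer-control mean plus 5 SD in both duplicates, and also a hit in the primary screen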;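 on activation: plate controls were assay buffer for no effect and maximal serotonin response for full effect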); details: Fluo-4 calcium flux, at 10 µM; active compounds read high
# [13] = serotonin-gated TRPC4 signal block – cell-based, second counter screen, HEK293 TRPC4/5HT1a, Fluo-4, counter-screen for TRPC4 inhibitor project, confirmation (AID 434978;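 active means primary screen active whose calcium signal fell more than 3 SD beyond the full-serotonin control mean in both duplicate plates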;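 further: serotonin given first at submaximal then at maximal dose after compound preincubation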); details: Fluo-4 calcium flux, at 10 µM, serotonin added to trigger calcium flux; active compounds read high
# [14] = system: TRPC4 (mouse), co-expressed with 5HT1a in HEK293; test: enhancement of serotonin-evoked TRPC4 response – cell-based, second counter screen, HEK293 TRPC4/5HT1a, Fluo-4, counter-screen for TRPC4 potentiator project, confirmation (AID 434979;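 active means signal rise over 3 SD above mean of control wells given weak agonist, in both repeats and first screen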); details: Fluo-4 calcium flux, at 10 µM, serotonin added at its EC20 dose; active compounds read high
# [15] = nonspecific calcium rise without TRPC4 – cell-based, HEK293 mu-opioid receptor line, counter-screen for TRPC4 activator project, confirmation (AID 449723;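 active means hit in primary screen, with calcium signal over 5 SD above buffer well mean in both duplicates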;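 further: counter screen cells carry the mu-opioid receptor alone and lack TRPC4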); details: HEK293 mu-opioid cells, Fluo-4 calcium fluorescence, at 10 µM; active compounds read high
# [16] = nonspecific potentiation of DAMGO calcium response – cell-based, HEK293 mu-opioid receptor line, counter-screen for TRPC4 allosteric potentiator project, confirmation (AID 449724;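 active means calcium signal rise more than 3 SD above the low-dose agonist control mean, in both duplicate plates and the primary screen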); details: HEK293 mu-opioid receptor cells, Fluo-4 calcium flux, at 10 µM, compound added before EC20 DAMGO stimulus; active compounds read high
# Chain of Short transient receptor potential channel 4 (Mus musculus) (Q9QUQ5 whole entry, looked up): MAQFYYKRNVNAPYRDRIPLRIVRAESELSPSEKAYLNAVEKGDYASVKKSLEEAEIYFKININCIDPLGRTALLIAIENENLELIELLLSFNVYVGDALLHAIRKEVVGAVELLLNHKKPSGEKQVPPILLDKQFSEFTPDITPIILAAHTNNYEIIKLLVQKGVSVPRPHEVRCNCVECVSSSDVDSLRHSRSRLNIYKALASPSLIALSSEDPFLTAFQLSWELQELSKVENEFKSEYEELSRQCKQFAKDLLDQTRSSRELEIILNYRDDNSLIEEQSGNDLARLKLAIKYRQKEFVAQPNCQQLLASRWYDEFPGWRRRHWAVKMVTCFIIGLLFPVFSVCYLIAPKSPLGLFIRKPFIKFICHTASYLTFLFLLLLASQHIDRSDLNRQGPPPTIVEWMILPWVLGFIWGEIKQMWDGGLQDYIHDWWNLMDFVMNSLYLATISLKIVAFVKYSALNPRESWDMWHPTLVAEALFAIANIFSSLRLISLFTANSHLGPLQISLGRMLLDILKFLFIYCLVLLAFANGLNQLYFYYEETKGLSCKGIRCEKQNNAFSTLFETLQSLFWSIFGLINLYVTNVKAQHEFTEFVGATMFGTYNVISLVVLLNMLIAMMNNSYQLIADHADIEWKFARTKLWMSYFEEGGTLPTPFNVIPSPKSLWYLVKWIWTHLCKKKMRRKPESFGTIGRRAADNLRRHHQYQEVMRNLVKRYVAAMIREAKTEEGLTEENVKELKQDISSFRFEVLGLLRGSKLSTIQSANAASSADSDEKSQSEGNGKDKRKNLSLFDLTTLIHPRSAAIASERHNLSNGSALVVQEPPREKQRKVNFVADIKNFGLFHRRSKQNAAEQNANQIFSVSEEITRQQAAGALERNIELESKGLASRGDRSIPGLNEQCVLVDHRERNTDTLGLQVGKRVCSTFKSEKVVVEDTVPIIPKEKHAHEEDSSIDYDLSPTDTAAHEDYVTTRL
# Chain of Short transient receptor potential channel 6 (Mus musculus) (Q61143 whole entry, looked up): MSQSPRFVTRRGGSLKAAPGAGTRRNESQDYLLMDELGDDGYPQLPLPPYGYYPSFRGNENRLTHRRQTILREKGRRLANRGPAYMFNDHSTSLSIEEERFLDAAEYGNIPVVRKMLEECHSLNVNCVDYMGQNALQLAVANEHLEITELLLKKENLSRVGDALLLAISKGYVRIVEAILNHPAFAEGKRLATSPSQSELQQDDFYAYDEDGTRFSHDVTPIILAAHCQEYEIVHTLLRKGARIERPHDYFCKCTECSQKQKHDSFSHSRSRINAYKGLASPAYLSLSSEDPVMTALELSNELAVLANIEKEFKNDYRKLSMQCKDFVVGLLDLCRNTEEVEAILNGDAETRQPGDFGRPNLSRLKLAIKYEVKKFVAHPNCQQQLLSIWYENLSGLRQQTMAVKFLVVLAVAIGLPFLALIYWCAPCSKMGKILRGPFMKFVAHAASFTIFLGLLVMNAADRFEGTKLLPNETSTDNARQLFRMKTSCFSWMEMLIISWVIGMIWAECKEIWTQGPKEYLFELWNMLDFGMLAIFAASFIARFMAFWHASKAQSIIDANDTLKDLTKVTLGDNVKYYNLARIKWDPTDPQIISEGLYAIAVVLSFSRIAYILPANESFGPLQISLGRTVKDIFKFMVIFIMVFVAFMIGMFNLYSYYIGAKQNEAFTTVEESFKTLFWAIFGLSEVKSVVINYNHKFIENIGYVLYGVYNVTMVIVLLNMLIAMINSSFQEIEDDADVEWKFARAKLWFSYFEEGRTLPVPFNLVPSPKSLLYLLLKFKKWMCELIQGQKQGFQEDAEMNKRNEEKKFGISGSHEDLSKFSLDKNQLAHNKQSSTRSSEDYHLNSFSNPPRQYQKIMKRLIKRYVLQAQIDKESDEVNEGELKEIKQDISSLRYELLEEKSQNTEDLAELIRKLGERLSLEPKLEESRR
smiles,measurement,setting,value
Fc1ccc(-n2cc(CNCCc3cccnc3)c(-c3ccccc3Cl)n2)cc1,activation,[1],153% (active)
same,outcome,[2],inactive
same,outcome,[3],inactive
same,outcome,[4],inactive
same,outcome,[5],inactive
same,outcome,[6],inactive
same,outcome,[7],inactive
same,outcome,[8],inactive
same,outcome,[9],inactive
same,activation,[10],31% (active)
same,outcome,[11],inactive
same,outcome,[12],inactive
same,outcome,[13],inactive
same,outcome,[14],inactive
same,outcome,[15],inactive
same,outcome,[16],inactive
O=C(NC1CCN(Cc2ccccc2)CC1)C12CC3CC(CC(C3)C1)C2,activation,[1],166% (active)
same,outcome,[2],inactive
same,outcome,[3],inactive
same,outcome,[4],inactive
same,outcome,[5],inactive
same,outcome,[6],inactive
same,outcome,[7],inactive
same,outcome,[8],inactive
same,outcome,[9],inactive
same,activation,[10],54% (active)
same,outcome,[11],inactive
same,activation,[12],61.6% (active)
same,outcome,[13],inactive
same,outcome,[14],inactive
same,outcome,[15],inactive
same,outcome,[16],inactive
O=C1/C(=C\c2cc([N+](=O)[O-])ccc2O)SC(=S)N1Cc1ccc(Cl)cc1,activation,[1],147% (active)
same,outcome,[2],inactive
same,outcome,[3],inactive
same,potentiation,[4],21% (active)
same,outcome,[5],inactive
same,outcome,[6],inactive
same,outcome,[7],inactive
same,outcome,[8],inactive
same,outcome,[9],inactive
same,activation,[10],529% (active)
same,"potentiation, percent of control",[11],192% (active)
same,activation,[12],147% (active)
same,outcome,[13],inactive
same,potentiation,[14],21% (active)
same,activation,[15],158% (active)
same,activation,[16],5450% (active)
CCN1CCCC1CNC(=O)c1cc2c(OC)cccc2[nH]1 (configuration not stated),activation,[1],136% (active)
same,outcome,[2],inactive
same,outcome,[3],inactive
same,outcome,[4],inactive
same,outcome,[5],inactive
same,outcome,[6],inactive
same,outcome,[7],inactive
same,outcome,[8],inactive
same,outcome,[9],inactive
same,activation,[10],36.5% (active)
same,outcome,[11],inactive
same,outcome,[12],inactive
same,outcome,[13],inactive
same,outcome,[14],inactive
same,outcome,[15],inactive
same,outcome,[16],inactive
Cc1ccccc1Cn1c(CN2CCc3ccccc3C2)nc2c1c(=O)n(C)c(=O)n2C,activation,[1],163% (active)
same,outcome,[2],inactive
same,potentiation,[3],6% (active)
same,potentiation,[4],46% (active)
same,outcome,[5],inactive
same,outcome,[6],inactive
same,outcome,[7],inactive
same,outcome,[8],inactive
same,outcome,[9],inactive
same,activation,[10],71% (active)
same,outcome,[11],inactive
same,outcome,[12],inactive
same,outcome,[13],inactive
same,potentiation,[14],88.5% (active)
same,outcome,[15],inactive
same,outcome,[16],inactive
c1ccc(Cn2nnnc2C(c2cccnc2)N2CCN(C3CCCCC3)CC2)cc1 (configuration not stated),activation,[1],115% (active)
same,outcome,[2],inactive
same,outcome,[3],inactive
same,outcome,[4],inactive
same,outcome,[5],inactive
same,outcome,[6],inactive
same,outcome,[7],inactive
same,outcome,[8],inactive
same,outcome,[9],inactive
same,activation,[10],47.5% (active)
same,outcome,[11],inactive
same,activation,[12],32.6% (active)
same,outcome,[13],inactive
same,outcome,[14],inactive
same,outcome,[15],inactive
same,outcome,[16],inactive
Clc1ccc2nc(N3CCNCC3)nc(-c3ccccc3)c2c1,activation,[1],74% (active)
same,outcome,[2],inactive
same,outcome,[3],inactive
same,outcome,[4],inactive
same,outcome,[5],inactive
same,outcome,[6],inactive
same,outcome,[7],inactive
same,outcome,[8],inactive
same,outcome,[9],inactive
same,outcome,[10],inactive
same,outcome,[11],inactive
same,activation,[12],26.8% (active)
same,outcome,[13],inactive
same,outcome,[14],inactive
same,activation,[15],12.1% (active)
same,outcome,[16],inactive
CC(C)n1cnc2c(N(C)c3ccccc3)nc(N(CCN(C)C)Cc3ccccc3)nc21,outcome,[1],inactive
same,outcome,[2],inactive
same,outcome,[3],inactive
same,outcome,[4],inactive
same,outcome,[5],inactive
same,outcome,[6],inactive
same,outcome,[7],inactive
same,outcome,[8],inactive
same,outcome,[9],inactive
same,activation,[10],31% (active)
same,outcome,[11],inactive
same,outcome,[12],inactive
same,outcome,[13],inactive
same,outcome,[14],inactive
same,outcome,[15],inactive
same,outcome,[16],inactive
Cc1cc(C)cc(NC(=S)N2CCN(c3ncc(C(F)(F)F)cc3Cl)CC2)c1,activation,[1],105% (active)
same,outcome,[2],inactive
same,outcome,[3],inactive
same,outcome,[4],inactive
same,outcome,[5],inactive
same,outcome,[6],inactive
same,outcome,[7],inactive
same,outcome,[8],inactive
same,outcome,[9],inactive
same,activation,[10],25% (active)
same,outcome,[11],inactive
same,activation,[12],49.6% (active)
same,outcome,[13],inactive
same,outcome,[14],inactive
same,outcome,[15],inactive
same,outcome,[16],inactive
CCOC(=O)C1(Cc2ccccc2)CCN(Cc2cn[nH]c2-c2ccccc2)CC1,activation,[1],192% (active)
same,outcome,[2],inactive
same,outcome,[3],inactive
same,outcome,[4],inactive
same,outcome,[5],inactive
same,outcome,[6],inactive
same,outcome,[7],inactive
same,outcome,[8],inactive
same,outcome,[9],inactive
same,activation,[10],76% (active)
same,outcome,[11],inactive
same,outcome,[12],inactive
same,outcome,[13],inactive
same,outcome,[14],inactive
same,outcome,[15],inactive
same,outcome,[16],inactive
CC(C)C1CC(CCNCc2ccc(N(C)C)cc2)(c2ccccc2)CCO1 (configuration not stated),activation,[1],185% (active)
same,outcome,[2],inactive
same,outcome,[3],inactive
same,outcome,[4],inactive
same,outcome,[5],inactive
same,outcome,[6],inactive
same,outcome,[7],inactive
same,outcome,[8],inactive
same,outcome,[9],inactive
same,activation,[10],29% (active)
same,outcome,[11],inactive
same,activation,[12],31.2% (active)
same,outcome,[13],inactive
same,outcome,[14],inactive
same,outcome,[15],inactive
same,outcome,[16],inactive
Cc1ccc(NC(=O)CCN2CCC(Cc3ccccc3)CC2)cc1,outcome,[1],inactive
same,outcome,[2],inactive
same,outcome,[3],inactive
same,outcome,[4],inactive
same,outcome,[5],inactive
same,outcome,[6],inactive
same,outcome,[7],inactive
same,outcome,[8],inactive
same,outcome,[9],inactive
same,outcome,[10],inactive
same,outcome,[11],inactive
same,activation,[12],15.7% (active)
same,outcome,[13],inactive
same,outcome,[14],inactive
same,outcome,[15],inactive
same,outcome,[16],inactive
CCOC(=O)C1(CCOC)CCN(Cc2ccccc2-c2ccco2)CC1,activation,[1],60% (active)
same,outcome,[2],inactive
same,outcome,[3],inactive
same,outcome,[4],inactive
same,outcome,[5],inactive
same,outcome,[6],inactive
same,outcome,[7],inactive
same,outcome,[8],inactive
same,outcome,[9],inactive
same,activation,[10],68.5% (active)
same,outcome,[11],inactive
same,outcome,[12],inactive
same,outcome,[13],inactive
same,outcome,[14],inactive
same,outcome,[15],inactive
same,outcome,[16],inactive
CN(C)CCCN(C(=O)c1ccc(S(=O)(=O)N2CCc3ccccc32)cc1)c1nc2ccc(F)cc2s1,activation,[1],79% (active)
same,outcome,[2],inactive
same,outcome,[3],inactive
same,outcome,[4],inactive
same,outcome,[5],inactive
same,outcome,[6],inactive
same,outcome,[7],inactive
same,outcome,[8],inactive
same,outcome,[9],inactive
same,outcome,[10],inactive
same,outcome,[11],inactive
same,outcome,[12],inactive
same,outcome,[13],inactive
same,outcome,[14],inactive
same,outcome,[15],inactive
same,outcome,[16],inactive
O=C(NC1CC1)C1=C[C@H](c2csc3ccccc23)C[C@H](OCc2ccc(CO)cc2)O1,outcome,[1],inactive
same,outcome,[2],inactive
same,outcome,[3],inactive
same,outcome,[4],inactive
same,outcome,[5],inactive
same,outcome,[6],inactive
same,outcome,[7],inactive
same,outcome,[8],inactive
same,outcome,[9],inactive
same,activation,[10],35.5% (active)
same,outcome,[11],inactive
same,outcome,[12],inactive
same,outcome,[13],inactive
same,outcome,[14],inactive
same,outcome,[15],inactive
same,outcome,[16],inactive
CC(C)(C)C(=O)NC(=S)NNC(=O)c1sc2ccccc2c1Cl,activation,[1],323% (active)
same,activation,[2],96% (active)
same,outcome,[3],inactive
same,outcome,[4],inactive
same,outcome,[5],inactive
same,outcome,[6],inactive
same,outcome,[7],inactive
same,outcome,[8],inactive
same,outcome,[9],inactive
same,activation,[10],36.5% (active)
same,outcome,[11],inactive
same,activation,[12],148% (active)
same,outcome,[13],inactive
same,outcome,[14],inactive
same,activation,[15],136% (active)
same,outcome,[16],inactive
NC(=O)C1CCCN(CCc2ccccc2)C1 (configuration not stated),activation,[1],157% (active)
same,activation,[2],133% (active)
same,outcome,[3],inactive
same,outcome,[4],inactive
same,outcome,[5],inactive
same,outcome,[6],inactive
same,outcome,[7],inactive
same,outcome,[8],inactive
same,outcome,[9],inactive
same,outcome,[10],inactive
same,outcome,[11],inactive
same,activation,[12],74.3% (active)
same,outcome,[13],inactive
same,outcome,[14],inactive
same,outcome,[15],inactive
same,outcome,[16],inactive
